The results in this text go back to PubChem BioAssay (Tox21).

Values without a mark were called inactive. Inconclusive results are not listed. Active and inactive are the calls of the source. Unless noted, the call rests on the fitted dose curve; in most records, active means well fitted curve in the direction sought with a large enough effect in the repeat runs; inconclusive means weak or mixed curves; inactive means no such curve, though single readings can be large; an effect the other way counts as inactive or inconclusive.

A short description of experiment [1]: qHTS assay to identify small molecule antagonists of the constitutive androstane receptor (CAR) signaling pathway - cell viability counter screen (AID 1224837). Further: nearly all actives have a fitted effect of over 45% in size. Further: potency means the concentration at half of the fitted maximal effect. The gist of the method:
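HepG2 cells stably carrying hCAR and CYP2B6-2.2kb reporter, stimulated with 50 nM CITCO and compounds at 15 concentrations for 23 h at 37 C. Viability measured by CellTiter-Fluor fluorescence.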

Experiment [2] in a line: qHTS assay to identify small molecule antagonists of the estrogen related receptor signaling pathway with the pleiotropic PPARgamma coactivator (PGC) from Tox21 10K library - cell viability counter screen (AID 1224840; active means well fitted cell-killing curve with a large enough effect in the repeat runs, not every such curve was filed as active; further: nearly all actives have a fitted effect of over 40% in size; further: potency means the concentration at half of the fitted maximal effect). The essentials:
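PGC/ERR cells (2,000/well) plated 6 h, then compound-treated for 17.5 h at 37 C. Viability measured by CellTiter-Fluor fluorescence after 30 min at 37 C, multiplexed with the pathway assay.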
Background: In qHTS, concentration-response curves come from the screen itself.

The nature of experiment [3]: qHTS assay to identify small molecule agonists of the estrogen related receptor signaling pathway with the pleiotropic PPARgamma coactivator (PGC) from Tox21 10K library (AID 1224842). Further: on the % scale 0 is the no-effect control and ±100 the full control effect; nearly all actives have a fitted effect of over 15% in size. The gist of the method: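 PGC/ERR reporter cell line, 2,000 cells per well, incubated 6 h at 37 C before 23 nL compound in DMSO was added. After 18 h at 37 C, One-Glo luminescence read following 30 min at room temperature.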

For experiment [4], the target named is Thyrotropin receptor (Homo sapiens) (UniProt P16473). Briefly: qHTS assay to identify small molecule agonists of the thyroid stimulating hormone receptor (TSHR) signaling pathway (AID 1224843; calls by dose curve; further: on the % scale 0 is the no-effect control and ±100 the full control effect; nearly all actives have a fitted effect of over 45% in size). The gist of the method:
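Steps: seed 800 TSHR-HEK293 cells per well; add test compound and hold 30 min at ambient temperature; dispense cAMP-d2 then anti-cAMP cryptate; incubate 1 h at ambient; measure fluorescence intensity.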

Experiment [5] is described as follows: qHTS assay to identify small molecule agonists of the hypoxia (HIF-1) signaling pathway - cell viability counter screen (AID 1224844; calls by dose curve; further: nearly all actives have a fitted effect of over 50% in size; further: potency means the concentration at half of the fitted maximal effect). The gist of the method: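 HRE-bla ME-180 cells, 2,000/well in 0.5% dialyzed FBS medium, treated 17 h at 37C with compounds. Viability read in the same wells as the bla reporter, by CellTiter-Glo luminescence after 30 min at room temperature.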

Experiment [6] can be described thus: qHTS assay to identify small molecule agonists of H2AX (AID 1224845; active means well fitted activation curve with a large enough effect in the signal ratio in the repeat runs, not every such curve was filed as active; the % refers to the signal ratio; further: potency means the concentration at half of the fitted maximal effect). The essentials:
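Wild-type CHO-K1 cells, plated overnight, exposed 3hr at 37C to 15 concentrations (0.76% DMSO final). Lysed, then HTRF anti-pH2AX (S139) cryptate and anti-H2AX-d2 antibodies, 24 hr room temperature; 665/620 nm emission read.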

Experiment [7] in a line: qHTS assay to identify small molecule antagonists of the estrogen related receptor (ERR) signaling pathway from Tox21 library (AID 1224848). Further: potency means the concentration at half of the fitted maximal effect; nearly all actives have a fitted effect of over 50% in size. The gist of the method:
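Luminescent reporter read-out (ONE-Glo) from NTP's ERR cell line after 18 h treatment at 37 C with DMSO-dissolved Tox21 compounds; cells pre-plated 6 h beforehand at 2,000 per well.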

The nature of experiment [8]: qHTS assay to identify small molecule agonists of the estrogen related receptor (ERR) signaling pathway from Tox21 library (AID 1224849; calls by dose curve; further: on the % scale 0 is the no-effect control and ±100 the full control effect; nearly all actives have a fitted effect of over 15% in size). Particulars: ERR reporter cell line, ONE-Glo luciferase, 18 h; at 92.4 µM (top of the series) unless noted. The essentials: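 ERR reporter cells (NTP line) pre-incubated 6 hours at 37 C, then exposed to compounds for 18 hours at 37 C. ONE-Glo luciferase luminescence was read after 30 minutes at room temperature.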

Experiment [9] can be described thus: qHTS RealTime-Glo MT Cell Viability Assay in HEK293 cells - 32 hour (AID 1224868). Further: nearly all actives have a fitted effect of over 50% in size. Further: potency means the concentration at half of the fitted maximal effect. The gist of the method: (§1)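 Tox21 10K qHTS, HEK293, 600 cells/well, RealTime-Glo reagent co-dispensed with cells; 5 h preincubation, compound by pintool, 37 C, luminescence at 0–40 h.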
Experiment [10] in a line: A CellTox Green Cytotoxicity Assay to monitor cytotoxicity in HEK293 cells - 0 hour (AID 1224869). Further: on the % scale 0 is the no-effect control and ±100 the full control effect; nearly all actives have a fitted effect of over 50% in size. The gist of the method:
(§2)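 HEK293 cells, 600/well, were preincubated 5 hours and then exposed to compounds at 37 C for up to 40 hours. A cell-impermeant cyanine dye staining dead-cell DNA was read by fluorescence at 0, 8, 16, 24, 32 and 40 h time points.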

Experiment [11] in a line: A CellTox Green Cytotoxicity Assay to monitor cytotoxicity in HEK293 cells - 40 hour (AID 1224871). Further: nearly all actives have a fitted effect of over 45% in size. Further: potency means the concentration at half of the fitted maximal effect. The essentials: as §2
Experiment [12] in a line: qHTS RealTime-Glo MT Cell Viability Assay in HEK293 cells - 16 hour (AID 1224872). Further: nearly all actives have a fitted effect of over 50% in size. Further: potency means the concentration at half of the fitted maximal effect. The essentials: as §1
Experiment [13] has as its target Nuclear receptor subfamily 1 group I member 3 (Homo sapiens) (UniProt Q14994). Briefly: qHTS assay to identify small molecule agonists of the constitutive androstane receptor (CAR) signaling pathway (AID 1224839). Further: nearly all actives have a fitted effect of over 15% in size. Further: potency means the concentration at half of the fitted maximal effect. On activation: on the % scale 0 is the no-effect control and ±100 the full control effect. The gist of the method:
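Double-stable HepG2 cells (hCAR, CYP2B6-2.2kb) seeded 4 h before compound addition. Exposure 24 h with 0.75 uM PK11195 final. Luciferase detected by ONE-Glo.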

Experiment [14] is described as follows: qHTS assay to identify small molecule antagonists of the estrogen related receptor signaling pathway with the pleiotropic PPARgamma coactivator (PGC) from Tox21 10K library (AID 1224841; call rule not given here). The essentials:
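PGC/ERR cell line, 2,000 cells/well, pre-incubated 6 hours at 37 C, then exposed to compounds for 18 hours at 37 C; luciferase read with One-Glo luminescence after 30 min at room temperature.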

Experiment [15] in a line: qHTS assay to identify small molecule agonists of H2AX - cell viability counter screen (AID 1224847; calls by dose curve; further: nearly all actives have a fitted effect of over 30% in size; further: potency means the concentration at half of the fitted maximal effect). The gist of the method: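 Quantitative HTS viability measurement: CHO-K1 wild-type cells in serum (10% FBS) medium, short 3 hr drug exposure at 37C with 0.76% DMSO, CellTiter-Glo luminescent detection.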
Experiment [16] can be described thus: qHTS RealTime-Glo MT Cell Viability Assay in HepG2 cells - 24 hour (AID 1224867). Further: nearly all actives have a fitted effect of over 50% in size. Further: potency means the concentration at half of the fitted maximal effect. The gist of the method:
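Cells + NanoLuc/prosubstrate dispensed (600 cells/well) → 5 h at 37 C/5% CO2 → compounds in DMSO transferred → 40 h incubation at 37 C, luminescence read at 0, 8, 16, 24, 32, 40 h.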

In experiment [17] the target is Nuclear receptor subfamily 1 group I member 3 (Homo sapiens) (UniProt Q14994). Briefly: qHTS assay to identify small molecule antagonists of the constitutive androstane receptor (CAR) signaling pathway (AID 1224838). Further: on the % scale 0 is the no-effect control and ±100 the full control effect; nearly all actives have a fitted effect of over 40% in size. The essentials:
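HepG2 cells stably carrying hCAR and a CYP2B6-2.2kb luciferase reporter, seeded 4 hrs before compound (15 concentrations). Stimulated with 50 nM CITCO for 24 hr at 37 C. ONE-Glo luminescence read after 30 min at room temperature.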

Experiment [18] can be described thus: qHTS assay to identify small molecule agonists of the hypoxia (HIF-1) signaling pathway (AID 1224846; active means well fitted activation curve with a large enough effect in the signal ratio in the repeat runs, not every such curve was filed as active; the % refers to the signal ratio; further: on the % scale 0 is the no-effect control and ±100 the full control effect). The gist of the method:
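HRE-bla ME-180 beta-lactamase reporter cells in medium with 0.5% dialyzed FBS, pre-incubated 5 h then exposed to compounds 17 h at 37C, 5% CO2; reporter induction read with CCF4-AM FRET substrate.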

A short description of experiment [19]: qHTS RealTime-Glo MT Cell Viability Assay in HepG2 cells - 40 hour (AID 1224870). Further: nearly all actives have a fitted effect of over 50% in size. Further: potency means the concentration at half of the fitted maximal effect. The gist of the method:
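HepG2 cells (600/well) mixed with RealTime-Glo MT reagent, settled 5 h at 37 C/5% CO2 before compound addition. Nonlytic NanoLuc luminescence from viable-cell prosubstrate reduction read repeatedly during 40 h treatment at 37 C.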

Chain of Nuclear receptor subfamily 1 group I member 3 (Homo sapiens) (Q14994 whole entry, looked up): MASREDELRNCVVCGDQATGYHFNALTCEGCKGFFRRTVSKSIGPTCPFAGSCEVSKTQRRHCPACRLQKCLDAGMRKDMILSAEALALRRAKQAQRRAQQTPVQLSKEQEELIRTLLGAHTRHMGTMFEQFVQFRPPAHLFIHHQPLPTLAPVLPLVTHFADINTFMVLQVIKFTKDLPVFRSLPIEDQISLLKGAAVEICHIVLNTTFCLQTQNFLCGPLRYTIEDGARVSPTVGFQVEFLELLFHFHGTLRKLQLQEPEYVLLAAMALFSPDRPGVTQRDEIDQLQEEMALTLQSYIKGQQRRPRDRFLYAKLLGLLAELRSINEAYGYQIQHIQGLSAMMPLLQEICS
Chain of Thyrotropin receptor (Homo sapiens) (P16473 whole entry, looked up): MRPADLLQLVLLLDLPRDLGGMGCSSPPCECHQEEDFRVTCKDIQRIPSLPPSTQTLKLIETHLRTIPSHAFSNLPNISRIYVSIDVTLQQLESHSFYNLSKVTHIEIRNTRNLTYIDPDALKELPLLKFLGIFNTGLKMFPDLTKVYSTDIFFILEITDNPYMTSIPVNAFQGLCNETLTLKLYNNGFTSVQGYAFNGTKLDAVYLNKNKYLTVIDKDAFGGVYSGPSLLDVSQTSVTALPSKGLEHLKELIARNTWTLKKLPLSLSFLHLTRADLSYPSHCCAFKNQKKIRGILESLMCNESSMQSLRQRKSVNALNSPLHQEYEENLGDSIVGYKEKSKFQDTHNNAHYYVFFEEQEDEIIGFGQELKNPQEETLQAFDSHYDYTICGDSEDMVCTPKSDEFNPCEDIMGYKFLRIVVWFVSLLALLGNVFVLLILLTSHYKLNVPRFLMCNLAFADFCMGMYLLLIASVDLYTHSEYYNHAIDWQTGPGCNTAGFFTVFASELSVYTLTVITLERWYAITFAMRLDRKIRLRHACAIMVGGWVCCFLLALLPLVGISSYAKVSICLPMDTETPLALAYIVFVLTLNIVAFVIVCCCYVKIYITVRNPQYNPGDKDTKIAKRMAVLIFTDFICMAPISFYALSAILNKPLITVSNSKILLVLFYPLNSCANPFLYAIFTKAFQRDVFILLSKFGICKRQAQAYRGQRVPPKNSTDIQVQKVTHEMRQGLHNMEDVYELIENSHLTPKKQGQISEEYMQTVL

Consider `Cc1ccc2oc(CN(Cc3ccccc3)C(=O)Nc3c(F)cc(F)cc3F)c(-c3ccc(Cl)cc3)c2c1`, for which the Potency entry in experiment [1], in experiment [2], in [3], in experiment [4], in experiment [5] and in experiment [6] was “inactive” throughout. The Potency entry in [9], in [10], in experiment [11] and in [12] was “inactive” throughout. Besides, the Potency in experiment [7] is 23.6 µM (active). Moreover, the activity change, positive = activation in experiment [8] is -42.4%.

Take `CCCN(CCC)c1c([N+](=O)[O-])cc(C(F)(F)F)c(N)c1[N+](=O)[O-]`: the Potency is 68.4 µM (active) in [1]; 13.6 µM (active) in [13]; 43.1 µM (active) in experiment [2]; 38.5 µM (active) in [14]; 13.8 µM (active) in experiment [5]; 35.6 µM (active) in experiment [6]. Further, the Potency in experiment [15] was 50.4 µM (active); in experiment [7], 30.5 µM (active); in experiment [16], 54.8 µM (active); in experiment [9], 19.4 µM (active); in experiment [11], 54.8 µM (active); in experiment [12], 12.3 µM (active). The Potency entry in experiment [3] and in experiment [10] was “inactive” throughout. In addition, the activity change, positive = activation in [8] is -75.7%.

Consider `Nc1ccc(N)c2ccccc12`, for which the Potency in experiment [1] is 30.6 µM (active); in [2] it was 54.4 µM (active); in [15], 101 µM (active); in [7], 27.3 µM (active); in experiment [12] it was 54.9 µM (active). Moreover, the Potency entry in experiment [13], in experiment [3], in experiment [4] and in experiment [10] was “inactive” in each case.

On to `CC/C(=C(\c1ccc(O)cc1)c1ccc(OCCN(C)C)cc1)c1ccccc1`, for which the Potency in experiment [1] is 68.7 µM (active); in experiment [2], 48.7 µM (active); in experiment [15] it was 90 µM (active); in experiment [7] it was 48.7 µM (active); in experiment [16], 61.8 µM (active); in experiment [11], 43.8 µM (active). Further, the Potency in experiment [12] was 24.6 µM (active). The Potency entry in experiment [13], in experiment [3] and in experiment [10] was “inactive” in each case. In [8], the activity change, positive = activation was -78.4%.

As to `O=C(O)c1c(Cl)cccc1Cl`, the Potency entry in [1], in experiment [17], in [13], in experiment [2], in [5] and in experiment [6] was “inactive” throughout. The Potency entry in experiment [18], in experiment [15], in experiment [16], in experiment [9], in [10] and in experiment [19] was “inactive” throughout. The Potency result in experiment [11] and in experiment [12] was “inactive” throughout.

Regarding `CC(C)c1ccc2c(c1)CC[C@H]1[C@](C)(CN)CCC[C@]21C`, the Potency in experiment [1] is 68.6 µM (active); in experiment [15], 89.8 µM (active); in experiment [7], 68.6 µM (active); in [16], 13.8 µM (active); in experiment [19], 11 µM (active); in experiment [11] it was 19.5 µM (active). For the same compound, the Potency in experiment [12] was 13.8 µM (active). Moreover, the Potency result in experiment [3] and in [10] was “inactive” throughout. For the same compound, the activity change, positive = activation in experiment [8] is -75.7%.

Regarding `COC(=O)C1=C(C)NC(C)=C(C(=O)OCCc2ccc(N3CCN(C(c4ccccc4)c4ccccc4)CC3)cc2)C1c1cccc([N+](=O)[O-])c1` (configuration not stated), the Potency result in experiment [1], in experiment [2], in experiment [5], in experiment [6], in experiment [15] and in experiment [16] was “inactive” each time. For the same compound, the Potency result in experiment [9], in experiment [10], in experiment [19], in experiment [11] and in [12] was “inactive” throughout.
